# Source: PMC10726135, “HNF4α isoforms regulate the circadian balance between carbohydrate and lipid metabolism in the liver”
# Over roughly 18,000 sequences, “log2 normalized intensity” has its median near 0.39; the highest 2% begin near 6.6. This is one part of a sample in which the highest values are shown more often than they occur.
# Molecular target: T1, HNF4alpha2 (COS-7 nuclear extract) (Homo sapiens, UniProt P41235 1-474)
# T1 sequence: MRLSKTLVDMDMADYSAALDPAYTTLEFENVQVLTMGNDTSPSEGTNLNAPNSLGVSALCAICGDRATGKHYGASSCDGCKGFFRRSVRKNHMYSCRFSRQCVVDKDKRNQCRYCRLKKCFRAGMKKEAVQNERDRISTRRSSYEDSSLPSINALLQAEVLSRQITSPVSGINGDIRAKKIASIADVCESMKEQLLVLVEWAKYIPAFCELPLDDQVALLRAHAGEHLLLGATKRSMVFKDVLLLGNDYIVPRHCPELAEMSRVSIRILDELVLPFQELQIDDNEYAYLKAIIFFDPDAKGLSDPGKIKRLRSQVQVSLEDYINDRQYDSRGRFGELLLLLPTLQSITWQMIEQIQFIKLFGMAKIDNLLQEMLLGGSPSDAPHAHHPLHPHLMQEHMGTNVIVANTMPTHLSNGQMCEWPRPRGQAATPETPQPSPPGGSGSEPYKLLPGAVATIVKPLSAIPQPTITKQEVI
# Assay: protein-binding microarray; COS-7 nuclear extract on double-stranded Agilent 4x180k PBM; binding buffer, salt, pH and temperature not given in the material; high values mean tight binding
# Settings: chain copies: 2; label: 3' end of strand 1 on the slide; dsDNA, one strand shown
# How it was run: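 Nuclear extracts from COS-7 cells expressing a transiently transfected human HNF4α isoform were put on a custom Agilent SurePrint G3 4x180k array carrying ~44,000 double-stranded ~60-nt test sequences in quadruplicate. Imaging used an Agilent G2565CA scanner at 2-µm resolution. Binding signal is the background-corrected, normalized gProcessedSignal from Agilent software.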
row,Sequence,binding signal
1,CATTAAGCTTAGCGTTATCAAACCAAATATGCCTAGGGAGATTAGAGTATCGGTCGA,-0.0208 log2 normalized intensity
2,AACAGTGAATGTTTCGTAATATTTAGGTGTGCCTAGGGAGATTAGAGTATCGGTCGA,1.49 log2 normalized intensity
3,TCACTGTAACCTTTGCCCCCCAAGTTGAAGGCCTAGGGAGATTAGAGTATCGGTCGA,6.72 log2 normalized intensity
4,TATCTTTGGAGAATGCCTTTTGTGTAGGAGGCCTAGGGAGATTAGAGTATCGGTCGA,1.64 log2 normalized intensity
5,GTGCTTGGACCTGCTCTGTTTTCTTTCGGTGCCTAGGGAGATTAGAGTATCGGTCGA,1.49 log2 normalized intensity
6,CATGGACTTTGAACCAAGATATGCTAACATGCCTAGGGAGATTAGAGTATCGGTCGA,4.81 log2 normalized intensity
7,AAACCCAAGATTTGGTGTTACCTTTGGACTGCCTAGGGAGATTAGAGTATCGGTCGA,5.71 log2 normalized intensity
8,CTTCTTTGCTTAAGCATAGCAAAAGTGACCGCCTAGGGAGATTAGAGTATCGGTCGA,2.7 log2 normalized intensity
9,GGAGAGGATGGGGACAAAGGTCAAGAAAGCGCCTAGGGAGATTAGAGTATCGGTCGA,5.86 log2 normalized intensity
10,ACGTTCACGTCTCAAGCTTCAGGAGTCCACGCCTAGGGAGATTAGAGTATCGGTCGA,2.07 log2 normalized intensity
11,ATGACCCAAACTTCACAAAAATGAGTGCAAGCCTAGGGAGATTAGAGTATCGGTCGA,-0.838 log2 normalized intensity
12,ACAGAAGAAGGAAAAGGCCTGACCTTTGCCGCCTAGGGAGATTAGAGTATCGGTCGA,4.61 log2 normalized intensity
13,TATGTGGTGGAATGGAAAGAATATGAACTTGCCTAGGGAGATTAGAGTATCGGTCGA,1.66 log2 normalized intensity
14,CTCCCTTTGATGCGGTCAGAGTTCATTTGGGCCTAGGGAGATTAGAGTATCGGTCGA,3.48 log2 normalized intensity
15,AAGAGCTGAGGAAGTGCTGACCTTTGGTCTGCCTAGGGAGATTAGAGTATCGGTCGA,7.29 log2 normalized intensity
16,CCATTCTTGAGGACAGGCCAAATCCAGTAAGCCTAGGGAGATTAGAGTATCGGTCGA,-0.994 log2 normalized intensity
17,GCAGAATCAAAGGTCAAAATATCTGATCGAGCCTAGGGAGATTAGAGTATCGGTCGA,3.32 log2 normalized intensity
18,ATATCCCTGAGAGGCCAGTTTGACCTTTGCGCCTAGGGAGATTAGAGTATCGGTCGA,8.38 log2 normalized intensity
19,GGGCTTTTGTCACATTCCAGACTTTGTACAGCCTAGGGAGATTAGAGTATCGGTCGA,4.95 log2 normalized intensity
20,TCCAGGCTTGTCCTTTTGACCACAGTTATCGCCTAGGGAGATTAGAGTATCGGTCGA,2.33 log2 normalized intensity
21,GACCTTTGGACTTGATAGAGTTTAAGTCTTGCCTAGGGAGATTAGAGTATCGGTCGA,6.99 log2 normalized intensity
22,CTTGGCTGTGCTGCCCTTTGCCCTTTGGGAGCCTAGGGAGATTAGAGTATCGGTCGA,7.11 log2 normalized intensity

row,Sequence,binding signal
1,TTAGCTATCAGTGTTGACCTCTGGACCTCAGCCTAGGGAGATTAGAGTATCGGTCGA,6.97 log2 normalized intensity
2,TACTTTGGACTGGGGACCTGGTCTGAGATAGCCTAGGGAGATTAGAGTATCGGTCGA,1.75 log2 normalized intensity
3,TTGTAGCCTCATTTCACCTTTGGTCTTTGGGCCTAGGGAGATTAGAGTATCGGTCGA,4.78 log2 normalized intensity
4,CACACACACACACATTGCAGTATGCCCCCCGCCTAGGGAGATTAGAGTATCGGTCGA,5.1 log2 normalized intensity
5,TCTATCTGTATTCTGAAGCCCTACAGCCCAGCCTAGGGAGATTAGAGTATCGGTCGA,-0.864 log2 normalized intensity
6,CTGGATGACCTTTGTCCTGGCACAACTGGAGCCTAGGGAGATTAGAGTATCGGTCGA,5.84 log2 normalized intensity
7,CTGCTTGATAGCCATCTGGTGGACTTTGCTGCCTAGGGAGATTAGAGTATCGGTCGA,5.26 log2 normalized intensity
8,AATGTGCCCTTTGACCTCTCTCTCCTAACTGCCTAGGGAGATTAGAGTATCGGTCGA,6.48 log2 normalized intensity
9,AGCCTCTCACAGTAGCCCAGGTCCTTTGGTGCCTAGGGAGATTAGAGTATCGGTCGA,0.178 log2 normalized intensity
10,TCAGCACTGAGAGATTACATTTGACTGAGGGCCTAGGGAGATTAGAGTATCGGTCGA,-0.895 log2 normalized intensity
11,TTTTCAACATATACTTTGAACTTGTTTTTTGCCTAGGGAGATTAGAGTATCGGTCGA,2.27 log2 normalized intensity
12,CTGAGGAAGTGCTGACCTTTGGTCTAAACCGCCTAGGGAGATTAGAGTATCGGTCGA,6.27 log2 normalized intensity
13,GGAGTTGGAACGGGGGCAAGGGTCAGAGTAGCCTAGGGAGATTAGAGTATCGGTCGA,4.26 log2 normalized intensity
14,GACCTTTGACCTTTATACCTGTACGTTACTGCCTAGGGAGATTAGAGTATCGGTCGA,7.39 log2 normalized intensity
15,TGTAGGTAAGCACAAAGTACAGCTTTTTGTGCCTAGGGAGATTAGAGTATCGGTCGA,1.13 log2 normalized intensity
16,TCTTCCTAGGCAATCCCATGACCTTTGTACGCCTAGGGAGATTAGAGTATCGGTCGA,8.78 log2 normalized intensity
17,AATTACCATTCTTGAGGACAGGCCAAATCCGCCTAGGGAGATTAGAGTATCGGTCGA,0.0816 log2 normalized intensity
18,TCTGAAGATAAATGCCTTAGCTGTGACCATGCCTAGGGAGATTAGAGTATCGGTCGA,0.619 log2 normalized intensity
19,AGTACCTCTCAAAAATCTCACTCACCCTAAGCCTAGGGAGATTAGAGTATCGGTCGA,-0.279 log2 normalized intensity
20,GTTCTGTACTTTGGAACCTGAAAGAGCAACGCCTAGGGAGATTAGAGTATCGGTCGA,3.87 log2 normalized intensity
21,TGGTATGCTAGAGTACTTGGACTTTAACCTGCCTAGGGAGATTAGAGTATCGGTCGA,9.48 log2 normalized intensity
22,CCTCTGCATTTGCTCCCTGACTTGGTTTACGCCTAGGGAGATTAGAGTATCGGTCGA,1.67 log2 normalized intensity

row,Sequence,binding signal
1,CTTTGTTTACTTAACCTTTGATCATATGCAGCCTAGGGAGATTAGAGTATCGGTCGA,5.18 log2 normalized intensity
2,AAGGCTAGTCTTCTTTGGGGCTTAGATAGCGCCTAGGGAGATTAGAGTATCGGTCGA,0.431 log2 normalized intensity
3,TTAGCTATTTGACCTTCGGCCTCAATTATAGCCTAGGGAGATTAGAGTATCGGTCGA,6.43 log2 normalized intensity
4,CACCTTTTTTGGCCTTTACCCCTTGAGTTTGCCTAGGGAGATTAGAGTATCGGTCGA,3.93 log2 normalized intensity
5,TATAAAGGTCAACTGCCCTCTCAAATTACAGCCTAGGGAGATTAGAGTATCGGTCGA,1.51 log2 normalized intensity
6,TTTCAAGAATGGAGAAAACAACATTCCTTGGCCTAGGGAGATTAGAGTATCGGTCGA,-0.213 log2 normalized intensity
7,TTATCTTACATGCCTTATCTGGTTCAAAGGGCCTAGGGAGATTAGAGTATCGGTCGA,2.9 log2 normalized intensity
8,CTCTGATCCTAGTCTTTGCCCCACTGCAAGGCCTAGGGAGATTAGAGTATCGGTCGA,2.95 log2 normalized intensity
9,CAGGGTCAATGTCCCCTTAGGAATAGTATCGCCTAGGGAGATTAGAGTATCGGTCGA,2.14 log2 normalized intensity
10,AGGCCAAACAAAAATATGGACTTTGGAATTGCCTAGGGAGATTAGAGTATCGGTCGA,7.99 log2 normalized intensity
11,ATCTAAGATTCCCCCTACCCTCAATATCTGGCCTAGGGAGATTAGAGTATCGGTCGA,4.35 log2 normalized intensity
12,GCCACATTCCCCGACTCCTGGGTGTGAGATGCCTAGGGAGATTAGAGTATCGGTCGA,0.517 log2 normalized intensity
13,GCCAATTCAGCAAACAAAGGCACTTCTCTCGCCTAGGGAGATTAGAGTATCGGTCGA,-0.96 log2 normalized intensity
14,CTGACAAGTATCTCGGTCAAACCTTTGACCGCCTAGGGAGATTAGAGTATCGGTCGA,5.77 log2 normalized intensity
15,TATTTAGACTCAGCATGTCTTCTGACCTTTGCCTAGGGAGATTAGAGTATCGGTCGA,6.51 log2 normalized intensity
16,GAACTTTGACTTATTTAGTAGTGGCAAGAGGCCTAGGGAGATTAGAGTATCGGTCGA,2.7 log2 normalized intensity
17,AGTGGAATGTGCCCTTTGACCTCTCTCTCCGCCTAGGGAGATTAGAGTATCGGTCGA,7.71 log2 normalized intensity
18,ATACTTAGGATTTTTGTGCCTCTTTGGTGAGCCTAGGGAGATTAGAGTATCGGTCGA,1.13 log2 normalized intensity
19,ATGATTGACAGGTTATTTCAATTACAAAGCGCCTAGGGAGATTAGAGTATCGGTCGA,1.06 log2 normalized intensity
20,TTTGGACTTTGGACTTGGGACTTTCGAGTTGCCTAGGGAGATTAGAGTATCGGTCGA,7.8 log2 normalized intensity
21,GCTGCCGCAGATCCCCGCTCCCCTCCCCCAGCCTAGGGAGATTAGAGTATCGGTCGA,6.45 log2 normalized intensity
22,GGACTTGATCCATTCTACCCCTGTGGTTGAGCCTAGGGAGATTAGAGTATCGGTCGA,2.25 log2 normalized intensity

row,Sequence,binding signal
1,ACCAGACTACCTCTTTAGGCTGGACTCTGAGCCTAGGGAGATTAGAGTATCGGTCGA,3.96 log2 normalized intensity
2,AGAATATTAGATGATAAGGGTGAAAAGATAGCCTAGGGAGATTAGAGTATCGGTCGA,-0.989 log2 normalized intensity
3,GAGCAGGGTATCAGTTGAACAGAATAGAGGGCCTAGGGAGATTAGAGTATCGGTCGA,-0.996 log2 normalized intensity
4,GTTAGGAAACACTCTGTTTGTAAAGTCTACGCCTAGGGAGATTAGAGTATCGGTCGA,0.577 log2 normalized intensity
5,CTTGTCTTATCAGCAGGGTCTTTTTGACCTGCCTAGGGAGATTAGAGTATCGGTCGA,4.38 log2 normalized intensity
6,GCAGTTTAGAGAAAGGGTCAAAGGTTAAGCGCCTAGGGAGATTAGAGTATCGGTCGA,8.4 log2 normalized intensity
7,TGCCCTGGACATATTTGTCTTCCTATCTCCGCCTAGGGAGATTAGAGTATCGGTCGA,0.887 log2 normalized intensity
8,CCTCGCCTATGGTATGTATGGAATGTCACTGCCTAGGGAGATTAGAGTATCGGTCGA,1.63 log2 normalized intensity
9,ACTTTGGACTTGGGACTTTCGAGTTAATGCGCCTAGGGAGATTAGAGTATCGGTCGA,4.12 log2 normalized intensity
10,AGGGGCTGCTGGGAGTTGTAGTTTTTTGGGGCCTAGGGAGATTAGAGTATCGGTCGA,1.54 log2 normalized intensity
11,GGGCACCGCCTCCACACCCCAGCCTGCCCTGCCTAGGGAGATTAGAGTATCGGTCGA,3.1 log2 normalized intensity
12,CATGACCTTTGGACTGTGACCCCACCTCTCGCCTAGGGAGATTAGAGTATCGGTCGA,7.45 log2 normalized intensity
13,TGCTTCCAAGTTATGCAGACCTTTGCCCTTGCCTAGGGAGATTAGAGTATCGGTCGA,7.17 log2 normalized intensity
14,TTGACCTTTATACCTGTACGTTACTCTGTAGCCTAGGGAGATTAGAGTATCGGTCGA,3.65 log2 normalized intensity
15,GGCAGATATGAAAGAGCCATGGACTGCTGAGCCTAGGGAGATTAGAGTATCGGTCGA,-0.302 log2 normalized intensity
16,CTGAATAAAACAAACTCATTTTGATCTTTGGCCTAGGGAGATTAGAGTATCGGTCGA,2.24 log2 normalized intensity
17,TCCTCTTATCTTCAGGTTTGCTAATATCTGGCCTAGGGAGATTAGAGTATCGGTCGA,1.35 log2 normalized intensity
18,CCTCCAGGGAGGGGAGAGGGGGTTAAAGGTGCCTAGGGAGATTAGAGTATCGGTCGA,1.22 log2 normalized intensity
19,GGCCAGGTGGGCTGCTCCCAGTGCCCTTTGGCCTAGGGAGATTAGAGTATCGGTCGA,3.73 log2 normalized intensity
20,AAATCTGCCCAACCTTTGCCCCTGGAGGGAGCCTAGGGAGATTAGAGTATCGGTCGA,3.74 log2 normalized intensity
21,GGCAGGGCCAGATAAAGCAGGTTGTACCTTGCCTAGGGAGATTAGAGTATCGGTCGA,2.4 log2 normalized intensity
